# Experimental data from publication PMC4336329 (PLoS ONE, 2015).
# Among all 310,000 compounds or so, about 14,000 (4.5%) showed an effect of 50% or more. Effects have a minus sign here. Only a selection was taken, and strong results are over-represented in it overall.
# Biological target: human ether-à-go-go-related gene (hERG) potassium channel (human, UniProt Q12809)
# Test: primary screen, population patch clamp on CHO cells stably expressing hERG; higher = less effect of the substance
# 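Also: peak tail current of the secondary pulse compared with the same well before compound.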
# Sequence of human ether-à-go-go-related gene (hERG) potassium channel (Q12809 whole entry, looked up): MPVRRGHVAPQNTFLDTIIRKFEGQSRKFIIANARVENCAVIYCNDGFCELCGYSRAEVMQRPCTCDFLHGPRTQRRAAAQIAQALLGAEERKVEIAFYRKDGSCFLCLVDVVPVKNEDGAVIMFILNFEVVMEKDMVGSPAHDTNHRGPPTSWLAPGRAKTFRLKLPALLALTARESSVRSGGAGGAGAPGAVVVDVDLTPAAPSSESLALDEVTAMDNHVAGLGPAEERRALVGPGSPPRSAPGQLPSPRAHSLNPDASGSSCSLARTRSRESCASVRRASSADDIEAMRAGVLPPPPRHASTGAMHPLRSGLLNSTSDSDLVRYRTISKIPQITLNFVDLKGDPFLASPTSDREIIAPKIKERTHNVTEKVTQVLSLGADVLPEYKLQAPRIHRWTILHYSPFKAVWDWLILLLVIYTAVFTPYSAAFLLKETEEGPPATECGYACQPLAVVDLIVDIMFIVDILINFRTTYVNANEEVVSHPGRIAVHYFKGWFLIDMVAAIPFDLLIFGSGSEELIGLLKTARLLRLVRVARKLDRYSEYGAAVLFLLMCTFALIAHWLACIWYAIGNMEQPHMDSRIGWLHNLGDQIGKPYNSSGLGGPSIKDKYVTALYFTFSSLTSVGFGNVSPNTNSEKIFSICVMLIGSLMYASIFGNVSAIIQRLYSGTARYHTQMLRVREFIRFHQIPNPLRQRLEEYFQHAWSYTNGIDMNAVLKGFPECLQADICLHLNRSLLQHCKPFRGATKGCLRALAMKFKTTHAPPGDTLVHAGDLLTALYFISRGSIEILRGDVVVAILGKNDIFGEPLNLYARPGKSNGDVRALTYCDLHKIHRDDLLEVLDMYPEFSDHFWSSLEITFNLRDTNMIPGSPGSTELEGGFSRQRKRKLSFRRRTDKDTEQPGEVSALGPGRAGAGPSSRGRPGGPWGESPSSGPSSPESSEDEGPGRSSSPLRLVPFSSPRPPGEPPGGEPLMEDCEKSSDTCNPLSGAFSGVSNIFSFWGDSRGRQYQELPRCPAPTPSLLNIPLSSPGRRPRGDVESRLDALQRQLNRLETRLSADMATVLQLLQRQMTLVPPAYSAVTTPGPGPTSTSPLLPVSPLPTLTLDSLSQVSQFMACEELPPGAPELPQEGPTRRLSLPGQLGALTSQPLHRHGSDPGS
row,SMILES,"hERG current change (%, negative = inhibition) at 10uM [%]"
1,CCCn1c(SCC(=O)N2CCN(c3ccc(OC)cc3)CC2)nc2c1c(=O)n(C)c(=O)n2C,-36
2,CCSC1=C(C#N)C(c2ccc3c(c2)OCO3)C2=C(CCCC2=O)N1 (stereo not drawn),-23.4
3,COc1ccc(C/C(N)=N/OC(=O)Cc2ccccc2)cc1,-7.03
4,O=C(c1cc(-c2ccccc2)nn1CC1CC(c2cccnc2)=NO1)N1CCOCC1 (stereo not drawn),-4.25
5,COc1cc(/C=C(\C#N)C(=O)NCC2CCCO2)ccc1OCC(N)=O (stereo not drawn),28.7
6,Cc1ccc(SCCC(=O)Nc2ccccc2Br)cc1,12.8
7,Cc1ccccc1OCCCCn1c(CO)nc2ccccc21,-45.1
8,c1cc2c(cc1Oc1nc(N3CCOCC3)nc(N3CCOCC3)n1)OCO2,3.77
9,CCCNC(=S)N1CCN(c2nc(-c3ccc(C)cc3)cs2)CC1,5.6
10,C=CCn1c(SCC(=O)NCc2ccco2)nc2sc(C)c(C)c2c1=O,3.62
11,CCCn1c(NCc2cccc(OC)c2OC)nc2ccccc21,-13.9
12,Cn1cccc1C(=O)OCc1csc(-c2ccccc2)n1,-20.9
13,N#CCCS(=O)(=O)c1nnnn1-c1ccccc1,-18.7
14,Cn1c(SCc2nc(-c3ccc(Cl)cc3)no2)nnc1-c1ccco1,-53.2
15,Cc1ccc(C)c(NC(=O)COC(=O)CCCN=C2NS(=O)(=O)c3ccccc32)c1,4.55
16,CCOc1ccccc1-c1nc(CN2CCCN(C(=O)c3ccco3)CC2)c(C)o1,9.83
17,O=C1CC(=O)C(n2cncn2)C(c2ccc(Cl)cc2Cl)C1 (stereo not drawn),7.83
18,CN1C(C(=O)NCc2cccc(C(F)(F)F)c2)CC2Cn3c(nc4cc(Cl)c(Cl)cc43)C21 (stereo not drawn),-73.6
19,COc1cc(OC)cc(C(=O)NNC(=O)c2ccc(-n3cncn3)c([N+](=O)[O-])c2)c1,5.46
20,COc1ccc(-n2c(=O)c3ccccc3n(CC(=O)NCC3CCCO3)c2=O)cc1 (stereo not drawn),13.4
21,COc1ccc(OC)c(C(O)c2coc3ccc(O)c(CN(C)C)c23)c1 (stereo not drawn),-17
22,COc1cccc(OC)c1OCCCCCCN1CCN(C)CC1.Cl,8.54

row,SMILES,"hERG current change (%, negative = inhibition) at 10uM [%]"
1,Cc1ccc(CN2CCSCC2)c(C)c1,16.9
2,COc1ccc(-c2cc(=O)oc3cc(OC(C)C(=O)Nc4ccc(CN5CCOCC5)cc4)ccc23)cc1 (stereo not drawn),-0.104
3,C=CCn1c(=O)c(C=Nc2c(OC)cccc2[N+](=O)[O-])c(O)n(CCCC)c1=O,-23.8
4,CCN(C(=O)C1CCCN(c2ncnc3c2nc2n3CCCCC2)C1)c1cccc(Cl)c1 (stereo not drawn),-62.5
5,CCN(CC)CCNc1nc(-c2ccccc2)c2c(c1C#N)CC(C)(C)OC2,-66.4
6,Cc1ccc(NC(=O)c2cc(S(=O)(=O)c3ccccc3)ccc2Cl)cc1,-15.4
7,C/C(=C\c1ccc(Cl)cc1)C(=O)c1c(C)cc(C)[nH]c1=O,9.59
8,CCCn1ncc(CN2CCC(N3CCC(C(=O)N4CCOCC4)CC3)CC2)c1C,14.4
9,O=C(Nc1ccccc1)C12CC3CC(C1)CC(n1cnc([N+](=O)[O-])n1)(C3)C2,-59.6
10,Cc1ccc(NC(=O)c2oc3ccc(S(=O)(=O)N4CCOCC4)cc3c2C)c(C)c1,5.03
11,CCOC(=O)c1c(NC(=S)Nc2ccc(OC)cc2)sc2c1CCC2,14
12,COC(=O)C1=C(c2ccc(F)cc2OCc2ccccc2)C[C@@H]2CC[C@H]1N2C(=O)NC(C)C,-35.3
13,Cn1c(=O)c2c(nc(N3CCOCC3)n2CCSc2ncccn2)n(C)c1=O,0.639
14,OC(COc1ccc(F)cc1)CN1CCN(CC(O)COc2ccc(F)cc2)CC1 (stereo not drawn),-71.5
15,C=CCn1c(-c2ccc(Cl)cc2)c[nH]c1=S,19.4
16,CCOc1ccc2nc(N3CCCC(C(=O)NCCCN4C(C)CCCC4C)C3)sc2c1 (stereo not drawn),-54.7
17,Cc1cccc(C)c1OCCCCN1CCCCC1.O=C(O)C(=O)O,-11.8
18,CC(C#N)(NC(=O)CN1CCN(S(=O)(=O)c2ccccc2C#N)CC1)C1CC1 (stereo not drawn),2.51
19,Cc1noc(C)c1COc1ccccc1C(=O)NC1CCC(C)CC1 (stereo not drawn),0.497
20,O=C(COc1ccc(CO)cc1)Nc1ccc(F)cc1,0.156
21,O=C(c1ccc(CS(=O)Cc2ccc(Cl)cc2)o1)N1CCN(c2ccccc2F)CC1 (stereo not drawn),-55.8
22,O=C(Nc1ccccc1)c1nnn(Cc2ccccc2)c1NC(=O)C(F)(F)F,-7.45

row,SMILES,"hERG current change (%, negative = inhibition) at 10uM [%]"
1,COc1ccccc1CNC(=O)CCNC(=O)C1CCN(S(=O)(=O)c2ccccc2)CC1,-7.65
2,N#CC1(NC(=O)COC(=O)c2cc(=O)[nH]c3ccccc23)CCCCC1,14
3,CCC(=O)N1CCN(c2ccccc2NC(=O)COc2ccccc2Cl)CC1,-42.2
4,COc1ccc(CCNC(=O)c2cc(-c3ccco3)nc3ccccc23)cc1,2.98
5,O=C(NC1CC1)C1=C[C@@H](c2coc3ccccc3c2=O)C[C@@H](OCCCCO)O1,-23.8
6,COc1ccc(OCC(=O)O/N=C(\N)c2ccc(OC)c(OC)c2)cc1,7.84
7,COc1ccccc1N1CCN(S(=O)(=O)c2ccc(-n3cnnn3)c(C)c2)CC1,-13.7
8,CCOCCCNC(=O)c1cc(Cl)c(NC(=O)C2=C(C)OCCS2)cc1OC,-9.78
9,COc1ccc(-n2nc(C(=O)NCC(=O)NC3CCCC(C)C3C)c3ccccc3c2=O)cc1 (stereo not drawn),8.55
10,O=C(NCC(=O)N1CCN(c2ccccn2)CC1)c1ccc(Br)o1,-15.3
11,Cc1cc(C(=O)NC(=S)Nc2cccc(NC(=O)C(C)C)c2)ccc1[N+](=O)[O-],3.95
12,Cc1cc(Cl)ccc1NC(=S)N1CCN(C(=O)c2ccco2)CC1,-8.95
13,Cn1nc(C(=O)OCc2ccccc2F)c2ccccc2c1=O,13
14,CCC1CCCCN1C(=S)Nc1cccc(S(=O)(=O)N(C)C)c1 (stereo not drawn),-6.73
15,COc1ccc(C(=O)N2CCC(CCC(=O)Nc3cccc(C)c3)CC2)cc1,-68.3
16,Cl.OC(COc1ccccc1)CN1C2=NCCCN2c2ccccc21 (stereo not drawn),-67
17,Cc1ccc(C(=O)NC(C)CCc2ccccc2)cc1[N+](=O)[O-] (stereo not drawn),-13.9
18,Cn1nc([N+](=O)[O-])nc1Oc1ccccc1C(=O)N1CCOCC1,17.4
19,N#C/C(=C/c1ccc(N2CCOCC2)c([N+](=O)[O-])c1)C(N)=O,-39.8
20,CC1(C)Oc2ccc3ccc(=O)oc3c2C(/C=N/O)C1=O (stereo not drawn),3.87
21,O=C(c1ccc(Cl)c(S(=O)(=O)N2CCCC2)c1)N1CCCC(C(F)(F)F)C1 (stereo not drawn),-18.1
22,Cc1ccc(C(=O)c2cc([N+](=O)[O-])ccc2N2CCCCC2)cc1,-5.08

row,SMILES,"hERG current change (%, negative = inhibition) at 10uM [%]"
1,COc1ccc(Cl)cc1NC(=O)CN1CCN(S(=O)(=O)N2CCOCC2)CC1,-55.9
2,Cc1ccc(C)c(NC(=O)C(c2ccccc2)N2CCOCC2)c1 (stereo not drawn),-10.6
3,O=C(Cc1cccs1)Nc1ccccc1-c1nc2ccccc2[nH]1,19.7
4,CCn1ccnc1CN1CCCC(C(=O)c2ccc(SC)cc2)C1 (stereo not drawn),-58.3
5,Cc1cccc(NC(=O)CCC2CCN(C(=O)c3ccc(C)s3)CC2)c1,-65.5
6,COc1ccc(S(=O)(=O)NC(C)CCc2ccccc2)cc1 (stereo not drawn),-3.49
7,COC(=O)CS(=O)(=O)c1ccsc1C(=O)Nc1ccc(F)cc1,3.5
8,Cc1cc(C)cc(NC(=O)C(NCCN2CCOCC2)c2ccccc2)c1.O=C(O)C(=O)O (stereo not drawn),-7.91
9,CCNC(=O)C(=O)N1CCC2(CC1)OCCN2S(=O)(=O)c1ccc(C)cc1,2.81
10,N#Cc1cnn2c(-c3cccc(C(F)(F)F)c3)ccnc12,-52.8
11,CCN1C(=O)C(O)(CC(=O)/C=C/C=C/c2ccccc2)c2ccccc21 (stereo not drawn),-0.629
12,CC(=O)Nc1ccc2c(c1)nc(CCN1CCOCC1)n2C,10.4
13,Cc1ccc2c(c1)cc(CN(CCc1ccccc1)C(=O)N1CCOCC1)c1nnnn12,-61.3
14,Cn1c(SCC(=O)Nc2ccc3c(c2)OCCO3)nnc1-c1ccco1,8.89
15,OCCC1CN(Cc2cc3ccccc3o2)CCN1Cc1ccc(F)cc1 (stereo not drawn),-11.8
16,O=C(c1ccc(Br)s1)N1CCN(Cc2ccc3c(c2)OCO3)CC1,-36.3
17,COc1cc(C(=O)NC2CC3CCCC(C2)N3Cc2ccccc2)cc(OC)c1OC (stereo not drawn),8.89
18,O=C(CSc1nc2ccccc2[nH]1)c1ccco1,-4.74
19,COc1ccccc1N1CCN(CCCCOc2ccc(C)cc2C)CC1.O=C(O)C(=O)O,-50.3
20,O=C(O)c1c2c(nc3ccccc13)CCCCC2,15.8
21,Cc1nc(NCC(c2ccccc2)N(C)C)c2c(C)c(C)sc2n1 (stereo not drawn),-77.1
